# Source: PubChem BioAssay AID504843 (Broad Institute, 2011)
# In all, about 1,200 compounds went through this assay and about 360 (30%) were called active. These entries were drawn from the full list. Potency and affinity values are given separately. Unmarked numbers belong to inactive results. No rule for the calls is given here.
# Test: antibacterial activity by ATP level – BacTiter-Glo luminescence, cherry-picked samples, counter-screen, dose response (AID 504843);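 also: growth measured after 8 h incubation at 30 °C; 0% = median of sample compound wells and -100% = antibiotic control wells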
# Conditions: bacterial growth; series mostly up to 15 µM; activity change, negative = inhibition: at the top concentration
row,SMILES,"activity change, negative = inhibition [%]"
1,CCOc1ccc(-c2cn(-c3ccc(OC)cc3)c(SC)n2)cc1,4.67
2,COC(=O)C1=CN(C(C)C)C=C(C(=O)OC)C1c1cccc(OC)c1,-0.278
3,COc1cccc(NC(=O)Nc2cnccn2)c1,17.8
4,CCOc1ccc2[nH]c(C)c(CN3CCCCC3)c(=O)c2c1,0.19
5,CCSC1=C(C#N)C(c2ccc(Cl)cc2)C2=C(CCCC2=O)N1 (stereo unspecified),-2.99
6,CC(C)N1C(=O)NC2(c3ccccc3)N(C)C(=O)N(C)C12c1ccccc1 (stereo unspecified),3.92
7,O=C(N1CCCC1)C12CC3CC(C1)CC(C(=O)N1CCCC1)(C3)C2,-9.58
8,CN(C)c1ccc(C(=O)C(O)c2ccc(C(C)(C)C)cc2)cc1 (stereo unspecified),-7.55
9,CN(C)S(=O)(=O)n1cc(/C=C(\NC(=O)c2ccccc2F)C(=O)N2CCOCC2)c2ccccc21,0.486
10,O=C(NCc1ccc2c(c1)OCO2)c1c(O)c2cccc3c2n(c1=O)CCC3,8.33
11,CCOc1ccccc1NC(=O)NCc1ccc2c(c1)OCO2,12
12,COCCNc1nc(N)c([N+](=O)[O-])c(NCC2CCCO2)n1 (stereo unspecified),13.3
13,Cn1ccc(=Nc2ccc(NC(=O)c3ccc(N=c4ccn(C)c5ccc([N+](=O)[O-])cc45)cc3)cc2)cc1,8.29
14,Cc1cc(=O)[nH]c(SCC(=O)NCc2ccc3c(c2)OCO3)n1,-3.42
15,Clc1ccccc1CSc1nnc(-c2cccnc2)n1Cc1ccco1,-1.87
16,N=C(N)c1ccc(/C=C/c2ccc(C(=N)N)cc2O)cc1,10.4
17,O=C(Nc1ccc2c(c1)OCCO2)c1ccc(Cl)c(S(=O)(=O)N2CCCCC2)c1,11.6
18,O=C(C1CCCN(S(=O)(=O)c2cccnc2)C1)N1CCn2c1nc1ccccc12 (stereo unspecified),-1.21
19,CCOC(=O)c1sc(C)c2c1NC(C)(c1ccccc1)NC2=O (stereo unspecified),-12.4
20,Cc1c(NC(=O)Nc2ccccc2)cccc1[N+](=O)[O-],11.4
21,COc1ccc(CN2CSC(=S)N(Cc3ccccc3)C2)cc1,2.29
22,CC(C)(C)c1nnc(NC(=O)NS(=O)(=O)c2ccccc2)s1,12.1

row,SMILES,"activity change, negative = inhibition [%]"
1,Cc1nc(Nc2ccc(Cl)cc2Cl)sc1C(=O)Nc1ccccc1,-6.74
2,O=C(NCc1cccnc1)C(=O)NCC1OCCN1S(=O)(=O)c1ccc(F)cc1 (stereo unspecified),-3.66
3,Cc1cc(C(=O)NNC(=O)c2ccc(F)cc2)c(C)s1,11.2
4,O=C(c1n[nH]c2ccccc12)N1CCOCC1,-3.98
5,CCN(CC)CC(=O)N(CC(=O)Nc1c(C)cc(C)cc1C)C1CCCCC1,6.71
6,CCCCN(C)C(=O)c1cc2cc([N+](=O)[O-])cc(OC)c2oc1=O,16.6
7,CCOC(=O)c1sc(Nc2nc3ccc(OC)cc3s2)cc1C,-1.02
8,COc1ccc(S(=O)(=O)N2CCC(C(=O)NCc3cccnc3)CC2)cc1OC,9.42
9,COc1ccc(OC)c(NC(=O)NCc2cccnc2)c1,1.13
10,COc1ccc(C(=O)OC(C)CN2CCN(C)CC2)cc1 (stereo unspecified),-6.2
11,CC(=O)c1ccc(NC(=O)CSc2nc(N3CCOCC3)nc(N3CCOCC3)n2)cc1,-8.88
12,NC(=O)C1CCN(C(=O)CSc2nc3ccccc3o2)CC1,-10.7
13,CCCCNC(=O)NNC(=O)c1ccc(F)cc1,17.9
14,COc1ccc(C2OC(=O)CC2C(=O)NCc2ccc(F)cc2)cc1OC (stereo unspecified),11.5
15,CCOC(=O)N1CCN(c2ccc(C(=O)CC)cc2F)CC1,1.6
16,O=C(O)Cn1cc(C(=S)N2CCOCC2)c2ccccc21,1.11
17,O=C(NC(=S)N1CCc2ccccc21)c1ccccc1Cl,3.89
18,COCCn1c(=NC(=O)c2ccc3c(c2)OCCO3)sc2cc(S(N)(=O)=O)ccc21,12.3
19,CCOC(=O)C1=C(C)c2ccccc2OC1(C(=O)OCC)C(C)C (stereo unspecified),12
20,CCOc1ccc(S(=O)(=O)Nc2cc(Cl)ccc2O)cc1,0.342
21,Cc1ccc(NC(=O)CCCc2nc3ccccc3s2)c(O)c1,-5.14
22,O=C(COc1ccc2c3c(c(=O)oc2c1)CCCC3)NCCCn1ccnc1,-22.2

row,SMILES,"activity change, negative = inhibition [%]"
1,O=C(N/N=C/c1cn(-c2cccs2)nc1-c1ccccc1)c1ccccc1O,13.5
2,Oc1c(Cl)cc(Cl)cc1C1Nc2ccccc2-n2cccc21 (stereo unspecified),-4.71
3,COc1ccc(N(C2=NCCCS2)S(=O)(=O)c2ccc(C(C)(C)C)cc2)cc1,-5
4,Cc1cc(C(=O)CN2C(=O)C3CC=CCC3C2=O)c(C)n1-c1ccccc1 (stereo unspecified),12.8
5,C=C(C)CSc1nnc(-c2ccc(OC)c(OC)c2)n1N,9.53
6,CCCCOc1ccc(C2CC(=O)N(C)C2=O)cc1 (stereo unspecified),12.5
7,CCCCC1C(=O)N(c2ccccc2)N(c2ccc(O)cc2)C1=O (stereo unspecified),16.9
8,CO[C@H]1/C=C/O[C@@]2(C)Oc3c(C)c(O)c4c(O)c(c5c(c4c3C2=O)NC2(CCN(CC(C)C)CC2)N=5)=NC(=O)/C(C)=C\C=C\[C@H](C)[C@H](O)[C@@H](C)[C@@H](O)[C@@H](C)[C@H](OC(C)=O)[C@@H]1C,13.9
9,CCc1cccc(CC)c1NC(=S)NCC(c1cccnc1)N(C)C (stereo unspecified),-1.21
10,O=C(CCCn1c(=O)[nH]c2ccsc2c1=O)N1CCCCC1,-13.5
11,CCCCNC(=O)COC(=O)CCC(=O)c1cccs1,-2.41
12,Cc1n[nH]c(=O)nc1N1CCc2ccccc2C1,-11.8
13,CCOc1nc(Nc2ccc(OC)c(Cl)c2)nc(OCC)n1,-13.6
14,CC1=NN(c2ccccc2)C(=O)C1c1ccccc1 (stereo unspecified),-7.25
15,Cc1ccc(OC(=O)c2cc(=O)c3ccccc3o2)cc1,11.8
16,COc1cccc(-c2nn3c(-c4ccccn4)nnc3s2)c1,-8.38
17,Clc1ccc(-c2nnc3c4ccccc4nc(N4CCOCC4)n23)cc1Cl,4.28
18,CC(C)n1ncc2c(C(=O)N3CCN(Cc4ccc(Br)s4)CC3)cc(C3CC3)nc21,-10.1
19,CC(=O)c1c(C)[nH]c(C(=O)Nc2ccccc2N2CCOCC2)c1C,6.19
20,Cc1ccc(CS(=O)(=O)CCC(=O)NCCCN2CCCC2)cc1,-7.04
21,CCCn1c(N)c(C(=O)CSc2nnnn2-c2ccc(O)cc2)c(=O)n(C)c1=O,-2.28
22,CCc1nnc(NC(=O)C2CCC2)s1,-4.19

row,SMILES,"activity change, negative = inhibition [%]"
1,COCC(=O)Nc1ccccc1Br,6.59
2,COc1cc(CN(C2CCCCC2C)S(=O)(=O)c2ccc(S(=O)(=O)NC3CC3)cc2)cc(OC)c1OC (stereo unspecified),-4.38
3,COc1ccc(-c2cc([C@H]3[C@@H]4C=CCC[C@@]4(C)C(=O)N3Cc3ccccc3)ccc2F)cc1,7.72
4,NS(=O)(=O)c1ccc(CCNc2nc(C(F)(F)F)nc3ccccc23)cc1,12
5,Cc1ccnc(NC(c2cccnc2)c2ccc3cccnc3c2O)c1 (stereo unspecified),-11.9
6,O=C1CN(C(=O)COC(=O)c2cc(S(=O)(=O)N3CCOCC3)ccc2Cl)c2ccccc2N1,9.82
7,CCCOc1cc(C)c(S(=O)(=O)N2CCN(C)CC2)cc1C,-15.3
8,Cc1ccc(C)c(NC(=S)N(CCc2ccncc2)C(C)C)c1,7.28
9,CC(C)Cc1ccc(CN2CCCC(NC(=O)Cn3cnnn3)C2)cc1 (stereo unspecified),7.33
10,COCc1cc(CNC(=O)C2CCC(=O)N(Cc3ccccc3OC)C2)[nH]n1 (stereo unspecified),11.7
11,COc1cccc(CN2CC(C(=O)NCCOc3cccnc3)CCC2=O)c1 (stereo unspecified),-2.68
12,CC(C)C[C@@H](CN1CCC[C@@H]1CN1C(=O)C(=O)NC[C@@H]1Cc1ccccc1)N1C[C@H](Cc2ccc(O)cc2)N(CC2CCCCC2)C(=O)C1=O,-2.65
13,Cc1cc(Nc2nc3ccccc3nc2Cl)n(-c2ccccc2C)n1,-19.4
14,Cc1cc(C)cc(CSc2nnc(C)c(=O)[nH]2)c1,12.2
15,Cc1ccc(C)n1-c1ccc(-c2ccnc(N)n2)cc1,-7.48
16,COc1ccc(S(=O)(=O)N(C)c2ccc(C(=O)N3CCOCC3)cc2)cc1,-3.06
17,O=C(CCNS(=O)(=O)c1ccccc1C(F)(F)F)NCCCN1CCOCC1,10.8
18,COc1cccc(CNC(=O)CN2C(=O)CCSc3ccc(S(=O)(=O)N4CCCC4)cc32)c1,15.1
19,COc1ccc(-n2c(O)c(/C=N/NS(=O)(=O)c3cccc([N+](=O)[O-])c3)c3ccccc3c2=O)cc1OC,-16.4
20,O=C(N/C(=C/c1cccc([N+](=O)[O-])c1)C(=O)N1CCOCC1)c1ccc(Br)cc1,-4.16
21,COC(=O)/C(=C/c1ccco1)NC(=O)c1ccccc1,16.3
22,Nc1cc(OC(=O)c2ccc(F)cc2)nn1S(=O)(=O)c1ccc(F)cc1,8.53

row,SMILES,"activity change, negative = inhibition [%]"
1,CCc1nc2ccccc2c(C(=O)OC2CCOC2=O)c1C (stereo unspecified),-24.9
2,O=C(O)c1cccc(NC(=O)c2ccccc2)c1,-1.77
3,c1ccc(NC(=NCc2ccco2)c2ccccc2)cc1,-3.37
4,CC(C)c1c(C(=O)N/N=C/C2CC=CCC2)nnn1-c1nonc1N (stereo unspecified),-11.7
5,O=C(CN1CCN(c2ccccc2F)CC1)NC(=O)NCc1ccccc1,-10.5
6,O=C(O)c1ccc(CSc2nnc(-c3ccncc3)n2-c2ccc(Cl)cc2)cc1,-3.41
7,Cc1nc(N2CCN(S(=O)(=O)c3ccc(Br)cc3)CC2)c2c(C)c(C)sc2n1,-5.15
8,COC(=O)c1sc(NC(=O)CSc2nnnn2-c2ccc(C)cc2C)nc1C,4.55
9,CCCc1cc(=O)[nH]c2nnc(SCC(=O)Nc3ccc4c(c3)OCCO4)n12,0.067
10,COc1ccccc1NS(=O)(=O)c1ccc2[nH]c(=S)oc2c1,3.6
11,c1ccc(C2NCCc3ccccc32)cc1 (stereo unspecified),5.25
12,CCOc1ccc2nc(NC(=O)CN3CCC(n4nnc5cc(F)ccc54)CC3)sc2c1,12.9
13,Cc1cc(C)c2oc(=O)cc(CN3CCN(Cc4ccc5c(c4)OCO5)CC3)c2c1,-5.29
14,O=C(Nc1ccc(Oc2ccccc2)nc1)C1CCCCN1Cc1ccc(OCCO)cc1 (stereo unspecified),14
15,CCCNc1nc2c(c(=O)[nH]c(=O)n2C)n1CCCc1ccccc1,-5.21
16,COCCn1c(-c2cccc([N+](=O)[O-])c2)nc2c1c(=O)[nH]c(=O)n2Cc1ccccc1,-0.242
17,CCC1CCCCN1Cc1nc2c(c(=O)n(C)c(=O)n2C)n1CCCc1ccccc1 (stereo unspecified),-9.51
18,COCCCNc1nc2c(c(=O)[nH]c(=O)n2C)n1CC(O)COc1cccc(C)c1 (stereo unspecified),-1.28
